Measurements taken from PubChem BioAssay.
Calls of active or inactive are those of the source.

Assays:
[1] = tested on: Plasmodium falciparum Sir2 (PF13_0152, Sir2A); assay: pfSir2 binders on small-molecule microarrays, primary screen, biochemical, small-molecule microarray, 635 nm fluorescence (AID 1098); conditions: small-molecule microarray binding, fluorescence 635 nm; higher = more signal;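 note: score merges spot fluorescence intensity with its signal-to-noise ratio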
[2] = small-molecule microarray binders of probe aDKK1, primary screen, biochemical, biotinylated probe, 635/667 nm fluorescence (AID 1099); conditions: higher = more signal;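 note: score merges 667nm spot fluorescence with signal to noise across triplicate slides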
[3] = small-molecule microarray binders of probe aCHRDL2, primary screen, biochemical, biotinylated probe, 635/667 nm fluorescence (AID 1100); conditions: higher = more signal
[4] = splicing luciferase reporter signal modulators, primary screen, spliceosome inhibition project, cell-based, HEK293, splice +/- reporter (AID 1101); conditions: luminescence, 24 h, higher = more signal, called active from +8 up or from −8 down;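 note: HEK293 cells carrying a splicing-competent luciferase reporter gene; test concentration not given here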
[5] = molecular target: Fibroblast growth factor 10 (Homo sapiens) (UniProt O15520); assay: FGF10 binders on small-molecule microarrays, primary screen, biochemical, small-molecule microarray, 635 nm fluorescence (AID 1102); conditions: FGF10 binding, fluorescence 635 nm, higher = more signal
[6] = tested on: glycogen synthase kinase-3 (GSK3A per assay name; protocol says GSK3B); assay: GSK3 binders on small-molecule microarrays, primary screen, biochemical, small-molecule microarray, 635 nm fluorescence, GSK3A (AID 1103); conditions: small-molecule microarray binding, fluorescence 635 nm; higher = more signal; note: the record names both GSK3A and GSK3B
[7] = molecular target: Epidermal growth factor receptor (Homo sapiens) (UniProt P00533); assay: EGFR binders on small-molecule microarrays, primary screen, biochemical, small-molecule microarray, 635 nm fluorescence (AID 1104); conditions: EGFR binding, higher = more signal;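 note: score merges 667 nm emission intensity with spot signal to noise over triplicate slides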
[8] = molecular target: Follistatin-related protein 3 (Homo sapiens) (UniProt O95633); assay: FSTL3 binders on small-molecule microarrays, primary screen, biochemical, small-molecule microarray, 635 nm fluorescence (AID 1105); conditions: FSTL3 binding, higher = more signal;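 note: score merges emission near 667 nm and signal to noise per printed spot across three slides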
[9] = molecular target: Dickkopf-related protein 1 (Homo sapiens) (UniProt O94907); assay: DKK1 binders on small-molecule microarrays, primary screen, biochemical, small-molecule microarray, 635 nm fluorescence scan (AID 1106); conditions: DKK1 binding, higher = more signal;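 note: score merges emission near 667 nm with signal to noise over three replicate slides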
[10] = tested on: Inhibin beta A chain (activin A); assay: INHBA (activin A) binders on microarrays, primary screen, biochemical, small-molecule microarray, 635 nm fluorescence scan (AID 1107); conditions: small-molecule microarray binding, higher = more signal;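 note: mouse activin A protein probed at 4.33 µg/mL on printed slides; score merges bound-protein fluorescence near 667 nm with spot signal-to-noise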
[11] = tested on: Human papillomavirus type 1a protein E7 (residues 44-93); assay: HPV1a E7 fragment binders on microarrays, primary screen, biochemical, small-molecule microarray, residues 44-93, 635 nm fluorescence (AID 1108); conditions: small-molecule microarray binding, fluorescence 635 nm; higher = more signal;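 note: E7 fragment applied at 1 µg/mL in TBST for 1 h at 4 C; score combines spot fluorescence with its signal to noise ratio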
[12] = modulators of HCV replicon luciferase signal, primary screen, HCV replication inhibitor project, Huh7 cells, luciferase reporter (AID 1109); conditions: 48 h, higher = more signal;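 note: huh7 hepatoma cells harbouring a luciferase neomycin HCV replicon reporter; luciferase luminescence as measure of HCV replicon replication; test concentration not given here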
[13] = molecular target: Left-right determination factor 2 (Homo sapiens) (UniProt O00292); assay: LEFTY2 binders on small-molecule microarrays, primary screen, biochemical, small-molecule microarray, 635 nm fluorescence scan (AID 1110); conditions: LEFTY2 binding, higher = more signal
[14] = molecular target: Calmodulin-1 (Homo sapiens) (UniProt P0DP23); assay: CALM1 binders on microarrays, EGTA buffer, profiling panel, biochemical, small-molecule microarray, Cy5-labelled CALM1 (AID 1111); conditions: Cy5-CALM1 binding fluorescence, higher = more signal;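 note: labelled calmodulin applied in Tris saline Tween buffer holding calcium plus EGTA and DTT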
[15] = molecular target: Calmodulin-1 (Homo sapiens) (UniProt P0DP23); assay: calcium-bound CALM1 binders on microarrays, profiling panel, artefact control for SMM control-protein annotation, biochemical, small-molecule microarray, Cy5-labelled CALM1, plus calcium (AID 1112); conditions: Cy5-CALM1 binding fluorescence, higher = more signal;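 note: score merges spot fluorescence with signal to noise from triplicate slides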
[16] = small-molecule microarray binders of probe aWnt5a, primary screen, biochemical, biotinylated probe, 635/667 nm fluorescence (AID 1113); conditions: higher = more signal;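 note: score merges 667 nm fluorescence intensity with signal-to-noise per printed feature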
[17] = small-molecule microarray binders of probe aShh, primary screen, biochemical, biotinylated probe, 635/667 nm fluorescence (AID 1114); conditions: higher = more signal;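 note: probe is biotin-labelled aShh protein from a stem cell growth factor screen; measures binding of labelled protein to compounds printed on the slide; score merges feature fluorescence at 667 nm with signal-to-noise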
[18] = small-molecule microarray binders of probe aNog, primary screen, biochemical, biotinylated probe, 635/667 nm fluorescence (AID 1115); conditions: higher = more signal;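 note: probe is biotinylated aNog protein used at 0.15 µg/mL for 1 h at 4 C; z-score combines 667 nm fluorescence of each spot with its signal to noise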
[19] = molecular target: Torsin-1A-interacting protein 1 (Homo sapiens) (UniProt Q5JTV8); assay: LAP1 binders from COS7 cell lysate, primary screen, small-molecule microarray, 635/667 nm fluorescence (AID 1116); conditions: COS7-hLAP1 lysate binding, 635 nm fluorescence, higher = more signal
[20] = molecular target: Alpha-bungarotoxin (Bungarus multicinctus) (UniProt P60615); assay: alpha-bungarotoxin binders on microarray, profiling panel, artefact control for SMM control protein annotation, biochemical, small-molecule microarray, Alexa647 label, 635/667 nm fluorescence (AID 1117); conditions: alpha-BTX-A647 binding fluorescence, higher = more signal
Alpha-bungarotoxin (Bungarus multicinctus), sequence (P60615 whole entry, looked up): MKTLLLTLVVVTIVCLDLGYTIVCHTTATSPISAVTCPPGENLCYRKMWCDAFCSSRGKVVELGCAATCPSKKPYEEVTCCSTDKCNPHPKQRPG

Torsin-1A-interacting protein 1 (Homo sapiens), sequence (Q5JTV8 whole entry, looked up): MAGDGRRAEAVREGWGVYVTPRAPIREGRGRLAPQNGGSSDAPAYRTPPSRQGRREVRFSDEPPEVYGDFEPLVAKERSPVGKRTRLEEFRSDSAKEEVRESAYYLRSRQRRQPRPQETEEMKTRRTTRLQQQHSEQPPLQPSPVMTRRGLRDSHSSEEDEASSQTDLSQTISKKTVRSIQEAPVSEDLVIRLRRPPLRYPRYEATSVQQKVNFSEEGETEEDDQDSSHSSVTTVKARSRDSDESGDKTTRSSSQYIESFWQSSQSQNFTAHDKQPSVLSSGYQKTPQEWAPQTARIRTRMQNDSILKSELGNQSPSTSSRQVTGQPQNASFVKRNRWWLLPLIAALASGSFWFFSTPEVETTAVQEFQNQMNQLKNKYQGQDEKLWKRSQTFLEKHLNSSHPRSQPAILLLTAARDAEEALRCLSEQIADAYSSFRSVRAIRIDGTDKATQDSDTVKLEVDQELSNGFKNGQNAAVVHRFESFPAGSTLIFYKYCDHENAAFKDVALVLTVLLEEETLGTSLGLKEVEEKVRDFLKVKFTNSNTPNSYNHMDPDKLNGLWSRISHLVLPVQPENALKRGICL
Follistatin-related protein 3 (Homo sapiens), sequence (O95633 whole entry, looked up): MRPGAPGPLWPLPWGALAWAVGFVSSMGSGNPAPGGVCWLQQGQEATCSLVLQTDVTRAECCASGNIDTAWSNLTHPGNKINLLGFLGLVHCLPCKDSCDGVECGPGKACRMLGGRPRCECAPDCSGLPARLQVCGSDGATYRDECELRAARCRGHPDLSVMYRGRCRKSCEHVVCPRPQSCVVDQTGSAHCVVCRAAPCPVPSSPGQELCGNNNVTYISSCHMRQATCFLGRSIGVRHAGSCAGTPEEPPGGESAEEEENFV
Left-right determination factor 2 (Homo sapiens), sequence (O00292 whole entry, looked up): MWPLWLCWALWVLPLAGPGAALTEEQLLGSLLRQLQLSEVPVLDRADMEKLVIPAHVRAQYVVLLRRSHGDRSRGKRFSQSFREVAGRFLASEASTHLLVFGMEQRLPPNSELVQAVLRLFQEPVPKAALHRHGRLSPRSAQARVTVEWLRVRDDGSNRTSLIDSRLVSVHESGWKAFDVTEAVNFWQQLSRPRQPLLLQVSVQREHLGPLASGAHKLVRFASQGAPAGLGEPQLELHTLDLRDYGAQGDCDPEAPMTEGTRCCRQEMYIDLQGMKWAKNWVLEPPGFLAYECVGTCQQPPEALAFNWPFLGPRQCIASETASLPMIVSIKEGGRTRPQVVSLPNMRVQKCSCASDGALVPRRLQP
Fibroblast growth factor 10 (Homo sapiens), sequence (O15520 whole entry, looked up): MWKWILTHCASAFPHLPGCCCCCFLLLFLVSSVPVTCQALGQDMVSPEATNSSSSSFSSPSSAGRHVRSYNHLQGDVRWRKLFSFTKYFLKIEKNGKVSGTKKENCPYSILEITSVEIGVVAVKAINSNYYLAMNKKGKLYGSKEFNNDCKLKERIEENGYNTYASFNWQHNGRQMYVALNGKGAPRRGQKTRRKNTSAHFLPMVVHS
Epidermal growth factor receptor (Homo sapiens), sequence (P00533 whole entry, looked up): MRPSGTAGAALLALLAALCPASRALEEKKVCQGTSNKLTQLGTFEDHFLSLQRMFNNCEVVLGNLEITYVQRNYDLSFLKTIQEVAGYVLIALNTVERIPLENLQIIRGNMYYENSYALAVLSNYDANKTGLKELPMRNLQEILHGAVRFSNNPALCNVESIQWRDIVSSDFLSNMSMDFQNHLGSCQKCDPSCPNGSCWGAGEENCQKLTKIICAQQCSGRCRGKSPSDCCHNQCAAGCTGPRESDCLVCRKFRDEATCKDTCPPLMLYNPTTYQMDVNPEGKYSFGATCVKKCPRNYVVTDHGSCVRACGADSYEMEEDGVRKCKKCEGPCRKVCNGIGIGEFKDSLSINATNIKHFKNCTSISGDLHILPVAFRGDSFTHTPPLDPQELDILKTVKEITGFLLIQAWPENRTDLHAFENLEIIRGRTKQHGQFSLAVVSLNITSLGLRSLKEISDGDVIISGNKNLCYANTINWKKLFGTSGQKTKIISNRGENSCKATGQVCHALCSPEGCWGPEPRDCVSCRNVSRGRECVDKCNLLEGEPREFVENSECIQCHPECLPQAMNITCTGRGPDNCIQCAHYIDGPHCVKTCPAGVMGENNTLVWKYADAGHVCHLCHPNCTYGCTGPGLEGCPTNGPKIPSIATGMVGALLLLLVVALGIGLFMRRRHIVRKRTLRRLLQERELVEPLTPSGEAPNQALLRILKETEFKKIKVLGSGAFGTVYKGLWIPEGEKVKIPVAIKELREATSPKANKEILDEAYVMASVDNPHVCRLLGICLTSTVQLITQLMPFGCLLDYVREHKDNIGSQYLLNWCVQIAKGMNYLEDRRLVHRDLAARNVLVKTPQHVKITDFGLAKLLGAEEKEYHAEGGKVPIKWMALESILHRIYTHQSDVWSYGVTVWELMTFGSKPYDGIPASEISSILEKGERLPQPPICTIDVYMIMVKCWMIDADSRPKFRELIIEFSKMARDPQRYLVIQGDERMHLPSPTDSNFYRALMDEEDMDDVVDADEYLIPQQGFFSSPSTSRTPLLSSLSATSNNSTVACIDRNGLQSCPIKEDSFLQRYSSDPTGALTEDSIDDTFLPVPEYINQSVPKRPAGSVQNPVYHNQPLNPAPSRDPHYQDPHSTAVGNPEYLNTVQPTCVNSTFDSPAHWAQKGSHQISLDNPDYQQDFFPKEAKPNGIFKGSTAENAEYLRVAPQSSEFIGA
Dickkopf-related protein 1 (Homo sapiens), sequence (O94907 whole entry, looked up): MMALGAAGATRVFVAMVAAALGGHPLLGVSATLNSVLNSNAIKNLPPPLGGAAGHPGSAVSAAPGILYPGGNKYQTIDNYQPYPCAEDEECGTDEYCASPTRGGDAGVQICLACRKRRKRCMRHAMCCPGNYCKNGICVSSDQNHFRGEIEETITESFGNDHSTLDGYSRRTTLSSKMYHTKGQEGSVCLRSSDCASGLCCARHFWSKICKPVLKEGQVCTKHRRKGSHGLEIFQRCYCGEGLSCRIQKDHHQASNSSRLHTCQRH

Compound | composite z-score [1] | composite z-score [2] | composite z-score [3] | z-score [4] | composite z-score [5] | composite z-score [6] | composite z-score [7] | composite z-score [8] | composite z-score [9] | composite z-score [10] | composite z-score [11] | z-score [12] | composite z-score [13] | composite z-score [14] | composite z-score [15] | composite z-score [16] | composite z-score [17] | composite z-score [18] | composite z-score [19] | composite z-score [20]
COc1cc(NN2C(C(O)c3ccc(I)cc3)C=CC3C(=O)N(c4ccccc4)C(=O)C32)cc(OC)c1OC (stereo not given) | 0.913 | 0.763 | 1.04 | -0.329 (inactive) | 1.17 | 1.29 | 0.266 | 1.3 | -0.305 | 0.946 | 1.46 | -0.573 | 0.391 | 1.85 | 0.663 | 0.136 | 0.213 | 1.23 | 1.64 | 1.68
CCOC(=O)C[C@H]1[C@H](OC(=O)c2ccc(-c3ccccc3)cc2)[C@@H](NC(=O)CC(C)C)c2cc(OCCCO)ccc2N1C(=O)c1ccccc1 | 0.166 | 0.148 | -0.0525 | -0.493 (inactive) | 0.418 | -0.106 | -0.101 | 0.648 | 0.455 | 0.214 | 1.07 | -1.96 | 0.0613 | 0.232 | 0.462 | -0.0718 | -0.2 | -0.1 | 0.266 | 0.198
Cc1nc2cc(Br)ccc2c(=O)n1Cc1cccc(O)c1 | 0.547 | -0.136 | -0.282 | -0.0746 (inactive) | 0.89 | 0.768 | 0.416 | 0.782 | 1.16 | -0.022 | 0.804 | 0.201 | 0.874 | 0.523 | 0.302 | -0.0263 | -0.0946 | 0.761 | 1.21 | -0.0871
CN1C(=O)C2C=CC(C(O)c3cc(C(F)(F)F)cc(C(F)(F)F)c3)N(NC(=O)OC(C)(C)C)C2C1=O (stereo not given) | 0.733 | 0.781 | 1.05 | -0.149 (inactive) | 0.959 | 1.3 | 0.497 | 1.32 | -0.868 | 0.279 | 1.38 | -1.24 | 0.106 | 2.45 | 0.666 | -0.0607 | -0.0626 | 2.04 | 1.48 | 1.23
O=C(N1CCOCC1)[C@@]1(CCS(=O)(=O)c2ccccc2)N=C(c2ccc(OCCCO)cc2)O[C@H]1c1ccccc1 | 1.64 | 1.42 | 1.33 | 2.21 (inactive) | 0.646 | 1.22 | -0.412 | 0.424 | -0.383 | 0.382 | 1.1 | -0.892 | -0.563 | 2.58 | 1.33 | -0.0084 | -0.0441 | -0.273 | 1.85 | 2.84
C=C[C@@H](OC)[C@H](OC(=O)Nc1ccc(SC)cc1)c1ccc(OCCO)cc1 | 1.4 | 0.0622 | 0.527 | 1.46 (inactive) | 0.887 | 0.64 | 0.419 | 0.839 | 0.444 | 0.0469 | 1.44 | 0.462 | 0.0128 | 0.469 | -0.0827 | -0.0735 | 0.0639 | 0.36 | 1.03 | 1.36
NC(=O)[C@H]1[C@@H]2C(=O)O[C@@H](c3ccccc3)[C@@H](c3ccccc3)N2[C@@H](c2ccc(O)cc2)[C@]12C(=O)Nc1ccccc12 | 0.845 | -0.352 | 0.561 | -0.0764 (inactive) | -1.07 | -1.69 | -1.15 | -1.51 | -1.34 | -1.11 | -0.0092 | -0.449 | -0.194 | -0.408 | 0.517 | -0.0124 | -0.214 | -0.0753 | -0.428 | -1.15
C=C(CCCC)/C(=C/C[C@H](OC(C)=O)c1ccc(OCCO)cc1)c1cc(C(=O)OC)ccc1OC | 1.58 | -0.131 | 0.104 | 0.0591 (inactive) | 1 | 0.699 | -0.616 | 0.613 | -0.304 | 0.562 | 1.37 | -1.69 | -0.399 | 0.142 | -0.212 | 0.027 | -0.221 | -0.132 | 0.405 | 0.558
O=C1O[C@H](c2ccccc2)[C@H](c2ccccc2)N2[C@H]1[C@@H](C(=O)N1CCCCCCC1)[C@]1(C(=O)Nc3ccc(C#CC4(O)CCCCCC4)cc31)[C@H]2c1ccccc1OCCO | 2.09 | 3.17 | 1.7 | -0.0867 (inactive) | 1.56 | 1.48 | 1.96 | 1.77 | 2.77 | 1.69 | 1.59 | -1.88 | 1.78 | 3.09 | 1.81 | 1.53 | 1.92 | 3.25 | 5.71 | 4.23
[N-]=[N+]=NCc1ccccc1[C@H]1OC(c2ccc(OCCCO)cc2)=N[C@@]1(Cc1ccccc1)C(=O)NCCN1CCOCC1 | 1.23 | -0.378 | 0.75 | -1.06 (inactive) | 1.43 | 1.21 | 0.446 | 1.07 | 0.0815 | 0.768 | -0.442 | -1.62 | 0.293 | 0.572 | -0.138 | 0.0711 | 0.0088 | 1.97 | 1.28 | 1.78
CCCCC=C[C@@H](NC(=O)c1ccccc1)c1ccccc1 | 0.322 | 0.357 | 0.732 | -0.696 (inactive) | 0.659 | 1.22 | -0.056 | 0.79 | 0.0017 | 1.01 | 1.38 | 1.02 | -0.174 | 1.87 | 1.28 | -0.0229 | -0.253 | -0.578 | 0.206 | 0.448
